Most compounds without a hit are left out; they make up all but 1.6% or so of the library.
PfHsp40 rescue: restores yeast growth despite PfHsp40 toxicity; growth rescue, % at 12.5 µM; S. cerevisiae expressing PfHsp40, growth rescue, ATP luminescence; AID 504582; hit rate 0.68% among 340,000; in the data active means growth rescue above about 28%, passing the limit was not always enough; inconclusive means no clear call, values can overlap the other calls;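 further: yeast W303a lacking pdr1 and pdr3 grown in galactose medium; growth measured after three days at 30 °C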
PrPC TRFRET: inhibitors of human cell surface prion protein PrPC. P04156. TR-FRET read-out. inhibition, % at 13.8 µM. hit rate 0.43% among 370,000; in the data active means inhibition above about 24%; further: 0% = median of the test wells and 100% = reference compound wells
3CLpro inhibitor: SARS-CoV 3CLpro protease inhibition. P0C6X7. hit rate 0.14% among 290,000. inhibition, % at 6 µM. recombinant SARS-CoV 3CLpro, quenched FRET peptide cleavage; in the data active means inhibition above about 12%
PriA SSB inh: inhibitors of Klebsiella pneumoniae PriA binding to SSB C-terminal tail. AlphaScreen SSBct-PriA binding, biotinylated peptide. inhibition, % at 33 µM. hit rate 0.6% among 430,000; in the data active means inhibition mostly above about 37%, no sharp cut-off; inactive means mostly below about 20%;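 further: plate controls were negative control peptide for no effect and reference peptide for full effect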
Vc quorum ag: quorum light induction in luxS cqsA deficient V. cholerae; V. cholerae BH1578 lux reporter, luminescence, 6 h; activation, % at 18.7 µM; hit rate 0.16% among 350,000; in the data active means activation mostly above about 9.7%, no sharp cut-off; inconclusive means no clear call, values can overlap the other calls; inactive means mostly below about 3.7%
PrP UTR inh: inhibition of PrP 5' UTR reporter expression | AID 488862 | cell-based PrP 5' UTR mRNA reporter, plate reader | inhibition, % (test concentration not listed) | hit rate 0.35% among 340,000; in the data active means inhibition above about 52%; further: 0 = median of the neutral control wells
PrP UTR cherry: prion 5' UTR mRNA inhibition, cherry-pick retest. cell-based prion protein 5' UTR reporter, plate reader. hit rate 48% among 1,100. AID 504592. inhibition, % at 2.5 µM. shares compounds with PrP UTR inh; in the data active means inhibition above about 54%; inconclusive means no clear call, values can overlap the other calls
Starred values were filed as active, the others as inactive; i = inactive; ? = inconclusive; / = no result shown; ! = repeats disagree.

SMILES | PfHsp40 rescue | PrPC TRFRET | 3CLpro inhibitor | PriA SSB inh | Vc quorum ag | PrP UTR inh | PrP UTR cherry
Cc1ccc(S(=O)(=O)NC2CCSC2=O)cc1C (stereo unspecified) | -1 | 6 | / | -13 | -1 | 75* | -7
O=C(NC1CC1)c1ccccc1 | / | -12 | / | / | i | / | /
OCC1OC(Oc2c[nH]c3ccccc23)C(O)C(O)C1O (stereo unspecified) | 1 | -6 | / | -24 | -1 | 68* | -22
Cc1ccc2nc(SC(C)C(=O)N3CCCCC3)[nH]c2c1 (stereo unspecified) | -1 | 9 | -1 | -5 | 0 | 66* | 5
COC(=O)c1cccc(NC(=O)/C=C/c2ccc3c(c2)OCO3)c1 | 17 | 20 | -2 | -11 | 0 | 65* | 25
CC(C)N(Cc1cc2ccccc2[nH]c1=O)C(=O)c1cccc([N+](=O)[O-])c1 | -1 | -6 | 3 | -16 | 0 | 68* | -7
c1ccc(-c2noc(-c3ccc4ccccc4c3)n2)nc1 | -1 | / | 1 | -3 | 0 | 89* | 87*
Cc1ccc(-c2cc3c(nn2)-c2ccccc2C3=O)cc1 | 0 | -9 | -4 | 5 | 0 | 76* | 82*
O=c1c(Cl)c(N2CCCCC2)cnn1-c1nc2ccccc2[nH]1 | -1 | 1 | -7 | -5 | / | 75* | 69*
Cc1ccc(Nc2ccc(N)cc2S(=O)(=O)O)cc1 | 8 | -8 | -3 | -19 | -8 | -36 | /
C=CCNC(=O)C1CCN(C(=O)c2ccc(-c3ccccc3)cc2)CC1 | 1 | -6 | 4 | -7 | -1 | 60* | ?
O=C(N/N=C/c1ccccc1)c1[nH]c2ccc(Br)cc2c1-c1ccccc1 | 1 | 15 | 1 | i | -1 | 59* | 88*
CC(C)C1C(=NO)CC(c2ccccc2)NC1c1ccccc1 (stereo unspecified) | / | / | / | 7 | / | / | /
CCN(CC)S(=O)(=O)c1ccc(N2CCOCC2)c(NC(=O)c2cc(-c3ccccn3)nc3ccccc23)c1 | -1 | -3 | 1 | 3 | 0 | 66* | 24
Cc1cccc(C)c1OCc1n[nH]c(=S)o1 | 0 | 1 | -2 | -2 | i | 73* | -25
CCOC(=O)c1c(NC(=O)c2ccccc2NS(=O)(=O)c2ccc(C)cc2)sc2c1CCCC2 | / | / | / | -18 | / | / | /
c1ccc(-c2noc(-c3ccc4c(c3)OCO4)n2)nc1 | -1 | 4 | -1 | 4 | -1 | 86* | 85*
Cc1cc(-c2ccccc2)n(-c2cc(N/N=C/c3ccccc3O)ncn2)n1 | 582* | -4 | 5 | / | 0 | 76* | 90*
CC(C)(C)c1ccc(C(=O)NCCOc2ccc(F)cc2)cc1 | / | / | / | -48 | / | / | /
COc1cc(C(=O)NC2CCCCN(Cc3cccc(Cl)c3)C2=O)cc(OC)c1OC (stereo unspecified) | / | 2 | / | / | / | / | /
O=[N+]([O-])c1nn(-c2ccccc2)n(O)c1=NC1CCN(Cc2ccccc2)CC1 | 3 | -23 | -4 | -5 | 0 | -22 | /
COc1ccc(CCNC(=O)Cn2cnc3sc(C)c(-c4ccc(F)cc4)c3c2=O)cc1OC | -1 | 1 | 3 | -11 | -1 | 73* | ?
Cn1nnnc1SCC(=O)N1CCN(S(=O)(=O)c2ccccc2)CC1 | 0 | -8 | 6 | -9 | i | 71* | -22
CCC1SC(CC)C(=O)N(CC(=O)NCc2ccc(F)cc2)C1=O (stereo unspecified) | -1 | 3 | 2 | 7 | i | 78* | -19
CCc1cccc2sc(NC(=O)C3CCCCN3S(C)(=O)=O)nc12 (stereo unspecified) | / | / | / | -4 | / | / | /
SMILES | PfHsp40 rescue | PrPC TRFRET | 3CLpro inhibitor | PriA SSB inh | Vc quorum ag | PrP UTR inh | PrP UTR cherry
O=C(NCCCn1ccnc1)Nc1ccc(F)c(Cl)c1 | / | / | / | 43 | / | / | /
CSCCC(C)(O)CNC(=O)C(=O)NCC1CCCO1 (stereo unspecified) | / | / | / | -6 | / | / | /
C[C@@H]1O[C@@H](O[C@@H]2C=C3CC[C@@H]4C(CC[C@]5(C)[C@@H](c6ccc(=O)oc6)CC[C@]45O)[C@@]3(C)CC2)[C@H](O)[C@H](O)[C@H]1O (stereo partly specified) | -1 | -7 | / | -9 | i | 94* | 90*
CCC(=O)NC(c1ccc(C)cc1)c1cc([N+](=O)[O-])c2cccnc2c1O (stereo unspecified) | -1 | -3 | -5 | 5 | 1 | 7 | /
CCOC(=O)c1oc2ccc(NC(=O)C3CCCCC3)cc2c1C | / | / | / | -3 | / | / | /
COC(=O)c1ccc(C(=O)NCCn2nc(-c3cccs3)cc2C2CC2)cc1 | / | / | / | 8 | / | / | /
O=S1(=O)CC(N2CCCCC2)C(N2CCCCC2)C1 (stereo unspecified) | -1 | 1 | -3 | -1 | -1 | 69* | -6
O=C(Nc1cc(N2CCCC2)ncn1)c1ccccn1 | / | / | / | -8 | / | / | /
Cc1ccc(NC(=O)CSc2ccc(-c3nc(C4CC4)no3)cn2)cc1Cl | / | / | / | -9 | / | / | /
Cc1cc(C2CCCCC2)n(O)c(=O)c1 | ? | 8 | / | -12 | 1 | 69* | 32
Cc1onc(-c2c(Cl)cccc2Cl)c1C(N)=NOC(=O)C(C)(C)C | / | / | / | -11 | / | / | /
C#C[C@]1(O)CC[C@H]2[C@@H]3CCc4cc(OC5CCCC5)ccc4[C@H]3CC[C@@]21C | 4 | -2 | -2 | -1 | 0 | 61*! | -13
CCN(Cc1cnc2ccccn12)C(=O)c1cn(C)nn1 | / | / | / | -6 | / | / | /
CN1CCN(Cc2ccc(Sc3ccc(Cl)cc3)c([N+](=O)[O-])c2)CC1 | -2 | -19 | -2 | 7 | 0 | -16 | /
O=C(c1ccccc1)c1cc(Cl)ccc1NC(=O)C1CCN(S(=O)(=O)c2ccc(F)cc2)CC1 | / | / | / | -6 | / | / | /
Cc1ccccc1C(=O)O/N=C(\N)c1ccccc1 | -1 | 2 | -3 | i | -1 | 56* | 55*
CC(C)Cc1ccc(C(C)C(=O)Nc2cccnc2)cc1 (stereo unspecified) | -1 | 13 | -1 | -10 | i | -20 | /
O=C(NCc1ccccc1)c1sccc1S(=O)(=O)N1CCN(c2ccc(Cl)cc2)CC1 | / | / | / | -14 | / | / | /
NC(=O)c1cc([N+](=O)[O-])ccc1NCc1ccc(N)cc1 | 0 | -19 | / | 14 | -1 | 74* | 75*
NCCNCCNCCN | 0 | -2 | 1 | -8 | 0 | 89* | -58
CCOc1cccc2sc(N(CCCN(C)C)C(=O)c3ccc(S(=O)(=O)N(CC)Cc4ccccc4)cc3)nc12 | 0 | -19 | 1 | 29 | i | -2 | /
O=C(CN1C(=O)c2ccccc2S1(=O)=O)c1ccc(Cl)cc1Cl | 0 | 1 | 4 | -2 | 0 | 79* | 82*
Cc1ccnc(NC(=O)c2cc3ccccc3o2)c1 | -1 | 0 | / | -16 | 0 | 58* | ?
COc1ccccc1N1CCN(S(=O)(=O)CCNC(=O)c2ccccc2Cl)CC1 | / | / | / | -1 | / | / | /

Source: PubChem BioAssay (several laboratories)
